Experimental data reported in PubChem BioAssay AID488890 (Southern Research Specialized Biocontainment Screening …, 2010).
Out of some 320,000 compounds screened, about 1,300 (0.41%) were called active. Not shown: some 3% with an inconclusive outcome. The rule behind the calls is not given here. These entries were drawn from the full list. Potency and affinity values are given separately.

Assay: growth inhibition of non-replicating M. tuberculosis (AID 488890);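 note: plate controls were DMSO cells for no effect and high antibiotic wells for full effect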
Conditions: Mycobacterium tuberculosis non-replicating, at 25 µM, stronger effect = higher value

| SMILES | inhibition [%] |
| --- | --- |
| COC1C(C)=C(C)C(=O)N1Cc1ccccc1 (configuration not stated) | -5.86 |
| C/C(=N\O)c1cc(Cl)cc(Cl)c1O | 19 |
| C/C(=N\O)c1ccc(Cl)cc1Cl | 1.76 |
| CCCCC(=O)N=c1sc2cc(S(C)(=O)=O)ccc2n1C | -0.02 |
| O=C(Nc1nnc(-c2ccc(F)cc2)o1)c1cccc([N+](=O)[O-])c1 | -8.79 |
| O=C(Nc1nnc(-c2ccccc2)o1)c1cc(Cl)sc1Cl | 9.95 |
| CS(=O)(=O)c1cccc(-c2nnc(NC(=O)c3ccc4ncsc4c3)o2)c1 | -2.94 |
| O=C(Nc1ccc(F)cc1)c1cc(Cl)sc1Cl | 70.7 |
| COc1cccc(C(=O)Nc2cccc(-c3nnc(-c4ccccc4)o3)c2)c1 | -7.83 |
| O=C(Nc1nnc(-c2cccnc2)o1)c1ccccc1Cl | 35.5 |
| COC(=O)c1ccc(C(=O)Nc2nnc(-c3cccnc3)o2)cc1 | 7.58 |
| CS(=O)(=O)c1ccccc1-c1nnc(NC(=O)c2ccc3ncsc3c2)o1 | 10.1 |
| O=C1CC(N2CCC(c3nc4ccccc4[nH]3)CC2)C(=O)N1c1cccc(F)c1 (configuration not stated) | 20.2 |
| CCOC(=O)Cn1c(=NC(=O)CSC(C)=O)sc2cc(F)ccc21 | 30.8 |
| Cc1nc(OCc2c(C)noc2C)c2ccccc2n1 | -6.1 |
| Brc1ccc(-c2ccccc2)cc1 | 27.1 |

| SMILES | inhibition [%] |
| --- | --- |
| Cc1ccc(OCC(=O)Nc2ccccc2C(=O)N2CCCC2)cc1 | 1.03 |
| Cc1nnsc1C(=O)Nc1ccc(Cl)cc1 | -9.77 |
| Cc1nnsc1S(=O)c1ccc(Cl)cc1 (configuration not stated) | -4.16 |
| Cc1cccc(-c2nc3cc([N+](=O)[O-])ccc3o2)c1 | 4.61 |
| COc1ccc(-c2[nH]nc3oc(=O)cc(C)c23)cc1 | 7.5 |
| Cc1nc2ncccn2c1-c1csc(Nc2cccc(C(=O)O)c2)n1 | -13.4 |
| CC1CCC(NS(=O)(=O)c2cccc3nsnc23)CC1 (configuration not stated) | 0.44 |
| CCC(C(=O)O)n1nnc(-c2ccc(-c3ccc(OC)cc3)cc2)n1 (configuration not stated) | 28 |
| CCCCOc1ccc(-c2nnn(CC(=O)Nc3ncc(CC(=O)OCC)s3)n2)cc1 | 78.8 |
| COc1cccc(C(=O)/C=C2\NCCc3cc(OC)c(OC)cc32)c1 | 21.5 |
| CCN1CCN(C(=O)N(c2ccccc2)c2ccccc2)CC1 | -28.4 |
| NC(=O)CC(NC(=O)Cc1cccc2ccccc12)c1ccc(NCCN2CCCCC2)c([N+](=O)[O-])c1 (configuration not stated) | 3.25 |
| OC(COC(c1ccc(F)cc1)c1ccc(F)cc1)CN1CCCC1 (configuration not stated) | 1.01 |
| OC1CCCN(CC(O)COC(c2ccc(F)cc2)c2ccc(F)cc2)C1 (configuration not stated) | -5 |
| CCOC(=O)C1(CCOc2ccccc2)CCN(Cc2ccc(O)c(Cl)c2)CC1 | 63.3 |
| CN1CCN(NC(=O)c2ccc(Cl)c(S(=O)(=O)Nc3ccc(Cl)cc3)c2)CC1 | -0.68 |
